Screening results (PubChem BioAssay)
tim10-1 inh – tim10-1 yeast growth inhibition. inhibition, % at 20 µM. actives 2.2% (n = 330,000). S. cerevisiae tim10-1 ts strain growth, BacTiter-Glo, 24 h;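 active = inhibition of at least 40%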;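 note: mutant grown at 25 °C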
Rce1 inh – blocks yeast Ras-converting enzyme; yeast membranes, quenched prenylated peptide cleavage fluorescence; calls only; actives 0.27% (n = 290,000); AID 2563;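 active = fall in fluorescence gain of 50% or more versus controls, with final raw signal at or below 3038400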
Target sequence (Q03530 whole entry, looked up): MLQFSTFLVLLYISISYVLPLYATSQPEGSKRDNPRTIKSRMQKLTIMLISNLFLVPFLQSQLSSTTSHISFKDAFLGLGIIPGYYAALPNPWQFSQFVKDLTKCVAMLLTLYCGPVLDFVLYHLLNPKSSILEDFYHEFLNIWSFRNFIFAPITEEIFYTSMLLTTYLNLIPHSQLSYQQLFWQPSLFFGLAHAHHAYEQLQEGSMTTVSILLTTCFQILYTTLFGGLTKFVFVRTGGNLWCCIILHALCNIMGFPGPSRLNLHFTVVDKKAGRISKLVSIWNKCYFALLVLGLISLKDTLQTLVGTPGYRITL
tim23-1 inh – inhibits growth of tim23-1 mutant yeast; S. cerevisiae tim23-1 growth, BacTiter-Glo luminescence, 24 h; inhibition, % at 20 µM; actives 1.3% (n = 330,000);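 active = growth inhibition of the mutant yeast at or above 50%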;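 note: temperature-sensitive mutant grown at 25 °C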
PfHsp90 yeast 2 – reduces growth (ATP signal) of yeast expressing P. falciparum Hsp90; actives 0.32% (n = 310,000); S. cerevisiae expressing PfHsp90, BacTiter-Glo ATP, 48 h; yeast lacking PDR1 and PDR3 efflux regulators; inhibition, % at 9.4 µM;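 active = every replicate shows inhibition above about 80%, whatever the replicate mean, limit read from the data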
TIM10 inh – inhibits growth of TIM10 yeast strain; S. cerevisiae TIM10 strain growth, BacTiter-Glo luminescence, 24 h; inhibition, % at 10 µM; actives 1.4% (n = 330,000); AID 463195;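 active = inhibition of 40% or more at the single tested concentration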;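 note: wild-type TIM10 isogenic control strain grown at permissive 25 °C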
tim10-1 confirm – tim10-1 yeast growth inhibition, confirmed | S. cerevisiae tim10-1 ts strain growth, BacTiter-Glo, 24 h | shares compounds with tim10-1 inh | actives 56% (n = 7,400) | inhibition, % at 20 µM | AID 463213;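 active = inhibition of yeast growth at or above a set limit in either of two repeat tests at 20 µM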;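 note: tim10-1 mutant grown at permissive 25 °C to find synthetic lethal compounds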
Large screens that a line does not name were inactive (follow-up assays come after a bar, where shown). A selection: hits, their analogues and other compounds. The true share with any hit is near 3.7%.

Cc1ccc(-c2nc(N)c3c(-c4ccc(C)cc4)nn(C(C)(C)C)c3n2)cc1	none
Cc1cc(C)c(O)c(CN(C)Cc2cc(Cl)cc(Cl)c2O)c1	none (no result: tim10-1 inh, Rce1 inh, tim23-1 inh, TIM10 inh)
Cc1cc(N=NC(=O)c2ccccc2)ccc1O	none
CC(=O)Nc1ccccc1OCC(=O)c1cc(C)n(Cc2cccs2)c1C	tim10-1 inh 48 (no result: PfHsp90 yeast 2) | tim10-1 confirm inactive
CC(C)NC(=O)NC(=O)COc1ccc(Br)cc1Br	tim10-1 inh 45 | tim10-1 confirm inactive
COC(=O)CC1c2ccccc2S(=O)(=O)N1Cc1ccccc1 (configuration not stated)	none
Cc1ccc(NC(=S)NNC(=O)CSc2nnc(-c3ccc(Cl)cc3)n2C2CCCCC2)cc1	tim10-1 inh 42 | tim10-1 confirm 35
COc1ccccc1NC(=O)NC1(C(=O)NCC2CCCO2)CCCCC1 (configuration not stated)	none
O=C(Nc1ccc(Cl)cc1)[C@@H]1[C@@H]2C(=O)N(c3ccc(Cl)cc3Cl)C(=O)[C@@H]2[C@H]2C=CC=NN21	tim10-1 inh 45 (no result: PfHsp90 yeast 2) | tim10-1 confirm inactive
O=C(c1ccccc1)c1sc(N2CCCCCC2)nc1-c1ccccc1	tim10-1 inh 43 (no result: PfHsp90 yeast 2) | tim10-1 confirm inactive
Cc1ccc(C(C)NC(=S)NC2CCCCC2)c(C)c1 (configuration not stated)	tim10-1 inh 41 | tim10-1 confirm inactive
CC(=O)Oc1ccc(-c2nc(-c3cccnc3)no2)cc1	tim10-1 inh 43 | tim10-1 confirm 49
Cc1cccc(NC(=O)c2ccc3c(c2)OCCO3)c1	none
CC1=CC(C)(C)[N+](C)(C)c2ccc(C)cc21	none
Cc1ccc(OCC(=O)N2CCc3ccccc32)cc1	none
COc1ccc(C(=O)/C=C/c2ccccc2)c(O)c1	tim10-1 inh 49 | tim10-1 confirm 47
Cc1ccc(CN(c2ccc(C(=O)N3CCc4ccccc4C3)cc2)S(C)(=O)=O)cc1	none
C=CCNC(=O)C(=O)NCC1CCCN1S(=O)(=O)c1cccs1 (configuration not stated)	none (no result: PfHsp90 yeast 2)
Cc1ccc(C)c(-c2cc(C(=O)NCc3cccs3)c3ccccc3n2)c1	none
CC1(CC(=O)NNC(=O)Nc2ccccc2)OCCCO1	none
O=C(CCC(=O)Nc1ccccc1Cl)NNC(=O)c1ccccc1[N+](=O)[O-]	none
NS(=O)(=O)c1ccc(CCNC(=O)c2ccccc2-c2ccccc2)cc1	none
C=CCc1ccc(O)c(-c2ccc(O)c(CC=C)c2)c1	tim10-1 inh 45.4 | tim10-1 confirm 48.1
O=C(Nc1ccc2nsnc2c1)N1CCCCCC1	none
Cc1ccc(-n2c(SCC(=O)Nc3ccc(N4CCOCC4)cc3)nc3ccccc3c2=O)cc1	none
COc1ccc(-c2cc(-c3ccccc3)c(C#N)c(S(C)=O)n2)cc1 (configuration not stated)	tim10-1 inh 45 | tim10-1 confirm 30
O=C(c1ccc(N2C(=O)c3ccccc3C2=O)cc1)N1CCCCC1	none
COCCCNc1nc2ccccc2nc1NS(=O)(=O)c1ccccc1	none
COc1ccc(C(C(=O)NC2CCCCC2)N(C(=O)CCl)c2ccc(Cl)cc2)cc1 (configuration not stated)	none
Cc1ccc(C(=O)N2CCN(c3ccc(NC(=O)c4ccc(Br)o4)cc3)CC2)cc1	tim10-1 inh 52 | tim10-1 confirm 31
Nc1nc(-c2ccc(Br)cc2)cs1	tim10-1 inh 56 | tim10-1 confirm 46
Cc1cccc(C(CC(=O)NCc2ccco2)c2ccccc2)c1O (configuration not stated)	none
S=C1NCCC12C(=S)Nc1ccccc12 (configuration not stated)	none
CC(C)(C)C(=O)NCCN1C(=O)S/C(=C\c2ccc([N+](=O)[O-])cc2)C1=O	tim10-1 inh 57 | tim10-1 confirm 44
CCOC(=O)C1=C(C)N(CC)C(=S)NC1c1ccccc1OC(F)F (configuration not stated)	none (no result: Rce1 inh)
Cc1cccc(N2CCN(C(=O)c3ccc4c(c3)NC(=O)C(CSCc3cccc(F)c3)N4)CC2)c1C (configuration not stated)	none (no result: PfHsp90 yeast 2)
COc1cc2c(cc1OC)C(COc1ccc(C(C)C)cc1)NCC2 (configuration not stated)	tim10-1 inh 48 | tim10-1 confirm inactive
COCCN1Cc2cccc(C(=O)Nc3ccc(C)cc3)c2C1=O	tim10-1 inh 43.4 | tim10-1 confirm inactive
O=C(Cc1cccc(NC(=O)C2CCN(C(=O)C3CCCCC3)CC2)c1)Nc1cccc(C(=O)N2CCCC2)c1	none (no result: Rce1 inh)
COc1cc(OC)cc(C(=O)N[C@H](C(=O)OCC(=O)Nc2ccc(C(C)C)cc2)C(C)C)c1	none
Cc1ccc(/C=C2\CCC3=C2OC(N)=C(C#N)C3c2ccc(C)cc2)cc1 (configuration not stated)	tim10-1 inh 46 | tim10-1 confirm 34
CC(C)Nc1ncnc2c1cnn2Cc1ccc(Cl)cc1	tim10-1 inh 43 | tim10-1 confirm inactive
Cc1cccn2c(=O)c3cc(C(=O)NC4CCCCC4)c(=N)n(Cc4ccc(F)cc4)c3nc12	tim10-1 inh 42 | tim10-1 confirm inactive
COc1ccc(C(=O)c2ccccc2O)c(O)c1	none (no result: Rce1 inh)
CCCCCn1c(CNC(=O)c2cccs2)nc2ccccc21	none
COc1ccccc1NC(=O)Nc1nc(C(C)(C)C)cs1	none
CCC1CN(C(=O)Nc2cccc(C)c2)c2cc(C)ccc2O1 (configuration not stated)	none
COc1ccc2cc(C(=O)N/N=C/c3cc(OC)c(OC)c(OC)c3)[nH]c2c1	tim10-1 inh 40 | tim10-1 confirm inactive
O=C(/C=C(/c1ccc(Cl)cc1)n1cncn1)c1ccccc1	tim10-1 inh 43 | tim10-1 confirm 31
Cc1onc(-c2ccccc2)c1C(=O)NC(=S)Nc1sc2c(c1C#N)CCC(C)C2 (configuration not stated)	none
CCCCNC(=O)CNC(=S)N(Cc1ccccc1)Cc1cccs1	tim10-1 inh 47 | tim10-1 confirm inactive
O=C(Nc1nnc(C2CCCCC2)s1)c1ccco1	tim10-1 inh 44.8 | tim10-1 confirm 34.7
Cc1ccnc2c1ccc1cccnc12	tim10-1 inh 42 (no result: Rce1 inh) | tim10-1 confirm inactive
CCCCN1CCc2[nH]c(=S)[nH]c(=O)c2C1	none
CCCCNC(=S)N=Nc1c(O)[nH]c2ccccc12	tim10-1 inh 47 (no result: Rce1 inh) | tim10-1 confirm 41
O=C(Nc1ccccc1F)c1ccc2c(c1)CCN2S(=O)(=O)c1ccccc1	tim10-1 inh 40 | tim10-1 confirm inactive
S=C(Nc1ccc(Nc2ccccc2)cc1)NC1CCCCCC1	tim10-1 inh 43 | tim10-1 confirm 38
CN(C)c1nc(OCCOC(=O)Nc2ccc(Cl)cc2Cl)nc(N(C)C)n1	tim10-1 inh 42 | tim10-1 confirm inactive
C[C@H]1C=CC(=O)O[C@H]1c1ccccc1	tim10-1 inh 48.1 | tim10-1 confirm 52.2
Cc1nn(-c2ccccc2)c(Cl)c1C1C(C#N)=C(N)Oc2c1c(C)nn2-c1ccccc1 (configuration not stated)	tim10-1 inh 47 | tim10-1 confirm inactive
CCCn1cc(SCC(=O)Nc2ccc3c(c2)OCO3)c2ccccc21	tim10-1 inh 43 | tim10-1 confirm inactive
Cc1ccc(N2CSC3=C(C#N)C(c4cccs4)CC(=O)N3C2)cc1 (configuration not stated)	tim10-1 inh 40 | tim10-1 confirm inactive
